PubChem BioAssay (NCI)
The panel holds about 83,000 compounds, 20% with a hit somewhere; the sample as a whole holds those more often.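 96-well plates, one dose, 48 hours. Percent growth reported; active if below 10.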 The source made the active and inactive calls.

Experiments:
Experiment in all cases: NCI-60 one-dose screen, 48 h (100 = growth as untreated, 0 = no growth, -100 = all killed)
Details in all cases: 10 µM unless noted
SK-MEL-2 melanoma = test system: SK-MEL-2 melanoma
EKVX NSCLC = test system: EKVX NSCLC
SN12C renal = test system: SN12C renal
UO-31 renal = test system: UO-31 renal
TK-10 renal = test system: TK-10 renal
ACHN renal = test system: ACHN renal
CCRF-CEM leukemia = test system: CCRF-CEM leukemia
MOLT-4 leukemia = test system: MOLT-4 leukemia
SR leukemia = test system: SR leukemia
RPMI-8226 leukemia = test system: RPMI-8226 leukemia
OVCAR-8 ovarian = test system: OVCAR-8 ovarian
OVCAR-5 ovarian = test system: OVCAR-5 ovarian
SK-OV-3 ovarian = test system: SK-OV-3 ovarian
IGROV1 ovarian = test system: IGROV1 ovarian
OVCAR-3 ovarian = test system: OVCAR-3 ovarian
HS 578T breast = test system: HS 578T breast
NCI/ADR-RES ovarian = test system: NCI/ADR-RES ovarian
A498 renal = test system: A498 renal
OVCAR-4 ovarian = test system: OVCAR-4 ovarian
CAKI-1 renal = test system: CAKI-1 renal

Measured: growth

CN(C)CCCn1c2c(c3ccc(-c4ccn[nH]4)cc3c1=O)C(=O)c1ccccc1-2
inactive: SK-MEL-2 melanoma 121% | EKVX NSCLC 34.2% | UO-31 renal 25.5% | TK-10 renal 54.4% | OVCAR-8 ovarian 23.7% | OVCAR-5 ovarian 59.2% | SK-OV-3 ovarian 23.5% | IGROV1 ovarian 41.2% | OVCAR-3 ovarian 66.9% | HS 578T breast 68.6% | NCI/ADR-RES ovarian 50.3%
active: SN12C renal 5.41% | ACHN renal -28.9% | CCRF-CEM leukemia 0.484% | MOLT-4 leukemia -0.72% | SR leukemia -1.12% | RPMI-8226 leukemia -0.979%

CC1NC(=S)NC(=O)/C1=C/c1cc(=O)oc2c1ccc1ccccc12 (centres undefined)
inactive: SK-MEL-2 melanoma 91% | EKVX NSCLC 88.7% | SN12C renal 95.6% | UO-31 renal 73.6% | TK-10 renal 123% | ACHN renal 95.6% | A498 renal 101% | CCRF-CEM leukemia 81% | MOLT-4 leukemia 88.6% | SR leukemia 94% | RPMI-8226 leukemia 102% | OVCAR-8 ovarian 87.5% | OVCAR-5 ovarian 105% | OVCAR-4 ovarian 95.7% | SK-OV-3 ovarian 94.4% | IGROV1 ovarian 91.9% | OVCAR-3 ovarian 100% | HS 578T breast 94.4% | NCI/ADR-RES ovarian 92.7%

COc1ccc(Nc2nc(N)nc3c2CCc2occc2-3)cc1
inactive: SK-MEL-2 melanoma 106% | EKVX NSCLC 84.1% | SN12C renal 99.5% | UO-31 renal 83.7% | TK-10 renal 121% | ACHN renal 104% | A498 renal 98.2% | CCRF-CEM leukemia 97.3% | MOLT-4 leukemia 94.3% | SR leukemia 85.8% | RPMI-8226 leukemia 101% | OVCAR-8 ovarian 102% | OVCAR-5 ovarian 106% | OVCAR-4 ovarian 96.9% | SK-OV-3 ovarian 97.8% | IGROV1 ovarian 102% | OVCAR-3 ovarian 103% | HS 578T breast 105% | NCI/ADR-RES ovarian 96.2%

OC(c1ccccc1)c1ccccn1 (centres undefined)
inactive: SK-MEL-2 melanoma 104% | EKVX NSCLC 98.8% | SN12C renal 99.6% | UO-31 renal 93.1% | TK-10 renal 99.3% | ACHN renal 108% | A498 renal 98.5% | CCRF-CEM leukemia 88.7% | MOLT-4 leukemia 96.8% | SR leukemia 99.1% | RPMI-8226 leukemia 101% | OVCAR-8 ovarian 95.9% | OVCAR-5 ovarian 108% | OVCAR-4 ovarian 116% | SK-OV-3 ovarian 92% | IGROV1 ovarian 106% | OVCAR-3 ovarian 105% | HS 578T breast 91% | NCI/ADR-RES ovarian 110%

C=CCn1c(SCC(=O)Nc2ccc(C(=O)/C=C/c3cc(OC)c(OC)c(OC)c3)cc2)nnc1-c1cc(OC)c(OC)c(OC)c1
active: CCRF-CEM leukemia 1.85% | SR leukemia -5.4% | RPMI-8226 leukemia -32.3% | OVCAR-3 ovarian -21%
inactive: SK-MEL-2 melanoma 80.9% | EKVX NSCLC 51.8% | SN12C renal 33.8% | UO-31 renal 42% | TK-10 renal 87.3% | ACHN renal 37.8% | A498 renal 55.8% | MOLT-4 leukemia 12.3% | OVCAR-8 ovarian 28.4% | OVCAR-5 ovarian 95% | OVCAR-4 ovarian 55.2% | SK-OV-3 ovarian 76.5% | IGROV1 ovarian 22.2% | HS 578T breast 69% | NCI/ADR-RES ovarian 73%

CN(C)c1ccc(-c2c(C#N)c(N)n3nc(N)c(C#N)c3c2C#N)cc1
inactive: SK-MEL-2 melanoma 88.3% | EKVX NSCLC 76.5% | SN12C renal 72.3% | UO-31 renal 75.5% | TK-10 renal 82.4% | ACHN renal 86.5% | A498 renal 106% | CCRF-CEM leukemia 94% | MOLT-4 leukemia 90% | SR leukemia 62.1% | RPMI-8226 leukemia 32.2% | OVCAR-5 ovarian 63.7% | OVCAR-4 ovarian 101% | SK-OV-3 ovarian 71.3% | IGROV1 ovarian 55.7% | OVCAR-3 ovarian 85.3% | HS 578T breast 93.2% | NCI/ADR-RES ovarian 90.4%

CCCCCCCC(=O)Nc1nc2[nH]c(CN3CCN(Cc4cccc(I)c4)CC3)c(CN3CCN(Cc4cccc(I)c4)CC3)c2c(=O)[nH]1
active: SK-MEL-2 melanoma -34% | EKVX NSCLC -44.5% | SN12C renal -87.3% | UO-31 renal -99.9% | TK-10 renal -91.9% | ACHN renal -98.9% | CCRF-CEM leukemia 1.17% | SR leukemia -43.4% | RPMI-8226 leukemia -22.5% | OVCAR-8 ovarian -49.6% | OVCAR-5 ovarian -66.1% | OVCAR-4 ovarian -89.8% | SK-OV-3 ovarian -69.8% | IGROV1 ovarian -74% | OVCAR-3 ovarian -95.8% | HS 578T breast -40.9% | NCI/ADR-RES ovarian -51.1%
inactive: A498 renal 45.5%

COc1ccc(-n2cc(-c3cc(OC)c(OC)c(OC)c3)n(C(C)=O)c2=O)cc1
inactive: SK-MEL-2 melanoma 93.2% | EKVX NSCLC 88% | SN12C renal 93.4% | UO-31 renal 77.2% | TK-10 renal 105% | ACHN renal 97.7% | CAKI-1 renal 53.7% | RPMI-8226 leukemia 123% | OVCAR-8 ovarian 91.8% | OVCAR-5 ovarian 78.3% | OVCAR-4 ovarian 79.9% | SK-OV-3 ovarian 94.6% | IGROV1 ovarian 107% | OVCAR-3 ovarian 108% | HS 578T breast 92.3% | NCI/ADR-RES ovarian 100%

COc1ccc2c(/C=C3/C(=O)NC(=S)NC3C)cc(=O)oc2c1 (centres undefined)
inactive: SK-MEL-2 melanoma 86.8% | EKVX NSCLC 101% | SN12C renal 97.7% | UO-31 renal 88.3% | TK-10 renal 93.5% | ACHN renal 108% | CCRF-CEM leukemia 93.2% | MOLT-4 leukemia 90.5% | SR leukemia 96.6% | RPMI-8226 leukemia 117% | OVCAR-8 ovarian 91.6% | OVCAR-5 ovarian 94.1% | SK-OV-3 ovarian 100% | IGROV1 ovarian 96.2% | OVCAR-3 ovarian 101% | HS 578T breast 100% | NCI/ADR-RES ovarian 99%

Cc1ccc(O)c(C(=O)O)c1
inactive: SK-MEL-2 melanoma 109% | EKVX NSCLC 118% | SN12C renal 104% | UO-31 renal 94% | TK-10 renal 72.7% | ACHN renal 106% | A498 renal 99.9% | CCRF-CEM leukemia 98.1% | MOLT-4 leukemia 97.7% | SR leukemia 101% | RPMI-8226 leukemia 103% | OVCAR-5 ovarian 108% | OVCAR-4 ovarian 122% | SK-OV-3 ovarian 106% | IGROV1 ovarian 95.3% | OVCAR-3 ovarian 107% | HS 578T breast 108% | NCI/ADR-RES ovarian 111%

Cc1nccc2c3ccc(OCc4cn(-c5ccc(Cl)cc5)nn4)cc3n(CCCc3ccccc3)c12
inactive: SK-MEL-2 melanoma 90.8% | EKVX NSCLC 66.3% | A498 renal 87.5% | MOLT-4 leukemia 18.2% | OVCAR-5 ovarian 43.4% | SK-OV-3 ovarian 53.2% | IGROV1 ovarian 34% | OVCAR-3 ovarian 26.6%
active: SN12C renal 6.96% | UO-31 renal -87.1% | TK-10 renal -16.1% | ACHN renal -20.4% | CCRF-CEM leukemia 2.43% | SR leukemia -34.1% | RPMI-8226 leukemia 7.63% | OVCAR-8 ovarian -33.2% | OVCAR-4 ovarian -51.1% | HS 578T breast -35.7% | NCI/ADR-RES ovarian -44.1%

CCOC(=O)c1ccc(Nc2ccnc(SCC(=O)c3ccc(C#N)cc3)n2)cc1
inactive: SK-MEL-2 melanoma 71.1% | EKVX NSCLC 73.4% | SN12C renal 73.8% | TK-10 renal 90.4% | ACHN renal 80% | CAKI-1 renal 57.1% | A498 renal 50.2% | CCRF-CEM leukemia 17.5% | MOLT-4 leukemia 16.3% | SR leukemia 54.1% | RPMI-8226 leukemia 20.4% | OVCAR-8 ovarian 22.8% | OVCAR-5 ovarian 107% | OVCAR-4 ovarian 65.2% | SK-OV-3 ovarian 101% | IGROV1 ovarian 79% | OVCAR-3 ovarian 79.1% | HS 578T breast 92.1%

COc1cccc(C(Cc2ccccc2)Nc2ccccc2)c1OC (centres undefined)
inactive: SK-MEL-2 melanoma 83% | EKVX NSCLC 96.1% | SN12C renal 103% | UO-31 renal 85.4% | TK-10 renal 96.7% | ACHN renal 106% | A498 renal 90% | CCRF-CEM leukemia 87.5% | MOLT-4 leukemia 78.6% | SR leukemia 102% | RPMI-8226 leukemia 89.7% | OVCAR-8 ovarian 99% | OVCAR-5 ovarian 103% | OVCAR-4 ovarian 98.1% | SK-OV-3 ovarian 91.3% | IGROV1 ovarian 86.8% | OVCAR-3 ovarian 98.4% | HS 578T breast 106% | NCI/ADR-RES ovarian 98.2%

Cc1ccc(-c2csc(/N=C3\C(=O)Nc4ccccc43)n2)cc1
inactive: EKVX NSCLC 33.6% | SN12C renal 23.4% | UO-31 renal 42% | ACHN renal 36.7% | OVCAR-8 ovarian 16.3% | OVCAR-5 ovarian 60.8% | OVCAR-4 ovarian 36% | SK-OV-3 ovarian 32.4% | IGROV1 ovarian 25.3% | HS 578T breast 31.2% | NCI/ADR-RES ovarian 81%
active: SK-MEL-2 melanoma -51.2% | TK-10 renal 8.33% | A498 renal 5.79% | CCRF-CEM leukemia 6.64% | MOLT-4 leukemia -19.5% | SR leukemia -30.2% | RPMI-8226 leukemia -20.2% | OVCAR-3 ovarian -10.7%

C#Cc1cccc(NC(=O)Nc2ccc(NC(=O)CCl)cc2)c1
active: SK-MEL-2 melanoma -25% [8.25 µM] | SN12C renal -9.22% [8.25 µM] | TK-10 renal -71.4% [8.25 µM] | ACHN renal -99.5% [8.25 µM] | CAKI-1 renal 9.01% [8.25 µM] | CCRF-CEM leukemia -29.8% [8.25 µM] | MOLT-4 leukemia -9.78% [8.25 µM] | SR leukemia -36.4% [8.25 µM] | RPMI-8226 leukemia -37.1% [8.25 µM] | OVCAR-8 ovarian -14.9% [8.25 µM] | OVCAR-5 ovarian -14.5% [8.25 µM] | OVCAR-4 ovarian -50.8% [8.25 µM] | SK-OV-3 ovarian -86.7% [8.25 µM] | IGROV1 ovarian -88% [8.25 µM] | OVCAR-3 ovarian -88% [8.25 µM] | HS 578T breast -4.85% [8.25 µM] | NCI/ADR-RES ovarian -8.33% [8.25 µM]
inactive: EKVX NSCLC 88.3% [8.25 µM] | A498 renal 76.4% [8.25 µM]

CCCCCOc1ccc(/C=N/Nc2cc(C)nc3ccc(Br)cc23)cc1
inactive: SK-MEL-2 melanoma 105% | EKVX NSCLC 76.3% | TK-10 renal 19.1% | CAKI-1 renal 43.6% | OVCAR-5 ovarian 106% | HS 578T breast 85.5% | NCI/ADR-RES ovarian 63.6%
active: SN12C renal -88.8% | ACHN renal -26.2% | CCRF-CEM leukemia 3.51% | MOLT-4 leukemia -21.8% | SR leukemia -9.53% | RPMI-8226 leukemia -8.25% | OVCAR-8 ovarian -46.3% | OVCAR-4 ovarian 4.88% | IGROV1 ovarian -11.7% | OVCAR-3 ovarian -83.2%

Cc1ccc(C(=O)Nc2ccccc2C(=O)N/N=C(\c2ccccc2)c2ccccn2)cc1
active: CCRF-CEM leukemia 8.79% | OVCAR-4 ovarian 9.94% | SK-OV-3 ovarian 8.33%
inactive: SK-MEL-2 melanoma 41.4% | EKVX NSCLC 13.1% | SN12C renal 28.9% | TK-10 renal 47.2% | ACHN renal 15.1% | CAKI-1 renal 10.5% | MOLT-4 leukemia 15.8% | SR leukemia 16.8% | RPMI-8226 leukemia 16% | OVCAR-8 ovarian 19.5% | OVCAR-5 ovarian 43.3% | IGROV1 ovarian 24% | OVCAR-3 ovarian 22.5% | HS 578T breast 68.3% | NCI/ADR-RES ovarian 13.3%
